The source of these data is PubChem BioAssay (NCATS).

A short description of assay [1]: Confirmation and Secondary Assay for Modulators of Hemoglobin Beta Chain Splicing at IVS2 705 locus (AID 930).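 Further: HeLa cells stably expressing the EGFP-705 splicing reporter; GFP fluorescence per well restored by corrected splicing of the IVS2-705 intron in EGFP; % of control where 0% means no effect.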 In outline:
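HeLa cells stably carrying EGFP interrupted by mutant beta-globin intron 2 (IVS2-705) treated 2 days at 37C with compound; 500 nM antisense PNA as control. Correct splicing read as total peak GFP intensity per well by laser-scanning cytometry.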

Assay [2] concerns the target Tyrosyl-DNA phosphodiesterase 1 (Homo sapiens) (UniProt Q9NUW8). Description: Confirmation Assay for Inhibitors of Tyrosyl-DNA Phosphodiesterase (TDP1) (AID 489007). Further: potency means the concentration at half of the fitted maximal effect; nearly all actives have a fitted effect of over 40% in size. To be noted: recombinant human TDP1 enzymatic activity, dose-response. An outline of the steps: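 Compounds are preincubated 15 min at room temperature with 1 nM recombinant human Tdp1. The reaction starts on adding 15 nM FITC-phosphotyrosine DNA substrate, runs 5 min, and is detected by AlphaScreen beads after 10 min.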

The target of assay [3] is Luciferin 4-monooxygenase (Photinus pyralis) (UniProt P08659). Description: Biochemical firefly luciferase enzyme assay for NPC (AID 624030).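 Further: purified P. pyralis luciferase at 10 nM with luciferin and ATP substrate; 0% = DMSO and -100% = full luciferase inhibition by PTC124 control; nearly all actives have a fitted effect of over 70% in size.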 An outline of the steps:
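Purified P. pyralis luciferase at 10 nM in 50 mM Tris Acetate (final), luminescence read within 5 minutes of enzyme addition to compounds. Activity normalised to PTC124 versus DMSO; concentration-response curves classed by r2, magnitude and activity.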

The test system of another assay is GB4. The assay is described as follows: qHTS profiling for inhibitors of Plasmodium falciparum proliferation (AID 504749).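 Further: 0% = DMSO vehicle and full inhibition = artemisinin control; nearly all actives have a fitted effect of over 60% in size.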 As to conditions: P. falciparum in erythrocytes, SYBR Green DNA, 72 h; series mostly up to 28.7 µM. In outline: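 Each compound contacts P. falciparum-infected red blood cells for 72 h at 37 C; lysis buffer (Tris, EDTA, saponin, Triton X, SYBR Green I) is added and fluorescence measured next morning; values normalized to controls.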

The target of assay [4] is Estrogen receptor (Homo sapiens) (UniProt P03372). Description: qHTS assay for small molecule antagonists of estrogen receptor alpha signaling (AID 588513; active means well fitted curve in the direction sought with a large enough effect in the signal ratio, with a control signal flat, not every such curve was filed as active; the % refers to the signal ratio; further: on the % scale 0 is the no-effect control and ±100 the full control effect). In outline:
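Antagonist-mode qHTS in ER-alpha-UAS-bla HEK 293 cells: compound titration, 0.5nM estradiol for 18 h, CCF4 fluorescence, Hill-derived IC50.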

For assay [5] the target is unchanged. Description: qHTS assay for small molecule agonists of estrogen receptor alpha signaling (AID 588514; calls by dose curve; further: potency means the concentration at half of the fitted maximal effect; nearly all actives have a fitted effect of over 70% in size). In outline:
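Efficacy is expressed against 20 nM 17-beta-estradiol (100%) and DMSO basal (0%); EC50 from Hill equation. Assay: beta-lactamase reporter in ER-alpha-UAS-bla HEK 293 cells, 18 h compound incubation, CCF4 detection.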
In general terms: In qHTS, concentration-response curves come from the screen itself.

For assay [6], the target named is Bile acid receptor (Homo sapiens) (UniProt Q96RI1). Description: qHTS assay for small molecule antagonists of farnesoid X receptor signaling (AID 588526; calls by dose curve; further: on the % scale 0 is the no-effect control and ±100 the full control effect). An outline of the steps: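 Antagonist mode: titrated compounds tested against chenodeoxycholic acid stimulation (normalized to 50 uM CDCA and DMSO) in GeneBLAzer HEK293T cells for 16 h. Beta-lactamase read by CCF4 fluorescence; IC50 from Hill fits.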
Bile acid receptor (Homo sapiens), sequence (Q96RI1 whole entry, looked up): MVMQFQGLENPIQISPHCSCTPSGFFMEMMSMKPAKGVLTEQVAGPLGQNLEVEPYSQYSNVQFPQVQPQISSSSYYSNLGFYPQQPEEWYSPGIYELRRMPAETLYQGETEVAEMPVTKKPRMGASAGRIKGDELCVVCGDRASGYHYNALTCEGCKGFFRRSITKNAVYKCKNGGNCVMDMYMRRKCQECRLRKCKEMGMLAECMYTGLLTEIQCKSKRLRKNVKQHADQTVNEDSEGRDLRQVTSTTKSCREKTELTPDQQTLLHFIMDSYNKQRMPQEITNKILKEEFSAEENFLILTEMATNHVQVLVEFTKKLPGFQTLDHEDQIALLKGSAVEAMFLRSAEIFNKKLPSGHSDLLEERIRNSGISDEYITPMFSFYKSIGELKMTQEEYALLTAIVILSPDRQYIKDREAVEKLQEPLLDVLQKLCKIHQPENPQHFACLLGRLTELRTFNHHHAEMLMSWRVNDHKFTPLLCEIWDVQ

Assay [7] can be described thus: qHTS assay for small molecule antagonists of peroxisome proliferator-activated receptor delta signaling (AID 588535; active means well fitted inhibition curve with a large enough effect in the signal ratio, with a control signal flat, not every such curve was filed as active; the % refers to the signal ratio;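 on max response: cells co-treated with a PPAR-delta agonist as stimulator during compound exposure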). To be noted: HEK293T PPARd-UAS-bla, beta-lactamase FRET ratio, 18 h; 460 nm channel. In outline: (§1)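 Fluorescence from CCF4-loaded GeneBLAzer PPAR-delta-UAS-bla HEK293T cells (2 hrs RT loading) quantified reporter inhibition after an 18 hr, 37 C compound exposure across a titration.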

Assay [8] deals with Peroxisome proliferator-activated receptor delta (Homo sapiens) (UniProt Q03181). The description is as above. In outline: as §1
Peroxisome proliferator-activated receptor delta (Homo sapiens), sequence (Q03181 whole entry, looked up): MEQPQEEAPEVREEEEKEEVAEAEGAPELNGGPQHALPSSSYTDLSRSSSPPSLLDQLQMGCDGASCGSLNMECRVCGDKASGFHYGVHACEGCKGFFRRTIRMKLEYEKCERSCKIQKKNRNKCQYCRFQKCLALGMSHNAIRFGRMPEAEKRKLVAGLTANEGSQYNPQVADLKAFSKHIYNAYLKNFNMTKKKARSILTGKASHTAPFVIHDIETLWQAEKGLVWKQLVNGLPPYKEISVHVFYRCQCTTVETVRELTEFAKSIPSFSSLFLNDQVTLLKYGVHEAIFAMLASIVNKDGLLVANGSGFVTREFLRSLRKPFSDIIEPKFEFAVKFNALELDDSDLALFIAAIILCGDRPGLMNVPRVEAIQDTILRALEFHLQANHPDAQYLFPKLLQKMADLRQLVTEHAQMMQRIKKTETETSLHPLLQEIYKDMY
In assay [9] the target is Peroxisome proliferator-activated receptor gamma (Homo sapiens) (UniProt P37231). Description: qHTS assay for small molecule agonists of peroxisome proliferator-activated receptor gamma signaling (AID 588536; active means well fitted curve in the direction sought with a large enough effect in the signal ratio, with a control signal flat, not every such curve was filed as active; the % refers to the signal ratio;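 further: 0% = DMSO basal wells and 100% = rosiglitazone at 2 µM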). An outline of the steps: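 This is an agonist-mode beta-lactamase reporter assay in HEK293 PPAR-gamma-UAS-bla cells with 1% charcoal/dextran FBS. Compound titrations ran 16 h at 37 C before CCF4 detection. EC50 and efficacy are Hill fits scaled to 2 uM rosiglitazone (100%) and DMSO basal.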
Peroxisome proliferator-activated receptor gamma (Homo sapiens), sequence (P37231 whole entry, looked up): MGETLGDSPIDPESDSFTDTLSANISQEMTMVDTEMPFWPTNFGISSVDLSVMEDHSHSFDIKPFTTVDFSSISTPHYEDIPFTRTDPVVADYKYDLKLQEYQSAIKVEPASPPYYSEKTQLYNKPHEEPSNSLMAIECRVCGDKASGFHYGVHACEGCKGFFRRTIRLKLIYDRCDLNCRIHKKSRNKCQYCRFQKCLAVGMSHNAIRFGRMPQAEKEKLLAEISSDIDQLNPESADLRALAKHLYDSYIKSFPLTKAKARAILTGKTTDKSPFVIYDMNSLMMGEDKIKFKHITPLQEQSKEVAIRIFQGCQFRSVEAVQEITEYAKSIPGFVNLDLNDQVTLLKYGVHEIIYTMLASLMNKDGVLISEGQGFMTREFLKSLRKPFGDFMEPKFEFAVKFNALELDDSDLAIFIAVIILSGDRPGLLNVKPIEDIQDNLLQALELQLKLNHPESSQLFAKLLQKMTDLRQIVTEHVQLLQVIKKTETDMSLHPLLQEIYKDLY

The target in assay [10] is Vitamin D3 receptor (Homo sapiens) (UniProt P11473). The assay is described as follows: qHTS assay for small molecule antagonists of vitamin D receptor signaling (AID 588541; calls by dose curve;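 further: receptor activated by calcitriol during compound treatment; on the % scale 0 is the no-effect control and ±100 the full control effect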). In outline: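 VDR-UAS-bla HEK293T cells in 2% charcoal-stripped FBS were stimulated with 1-alpha,25-dihydroxyvitamin D3 (3 nM final) plus compound for 16 h at 37 C. The beta-lactamase CCF4 readout was normalized to 50 nM agonist and DMSO, and Hill fits gave IC50.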
Vitamin D3 receptor (Homo sapiens), sequence (P11473 whole entry, looked up): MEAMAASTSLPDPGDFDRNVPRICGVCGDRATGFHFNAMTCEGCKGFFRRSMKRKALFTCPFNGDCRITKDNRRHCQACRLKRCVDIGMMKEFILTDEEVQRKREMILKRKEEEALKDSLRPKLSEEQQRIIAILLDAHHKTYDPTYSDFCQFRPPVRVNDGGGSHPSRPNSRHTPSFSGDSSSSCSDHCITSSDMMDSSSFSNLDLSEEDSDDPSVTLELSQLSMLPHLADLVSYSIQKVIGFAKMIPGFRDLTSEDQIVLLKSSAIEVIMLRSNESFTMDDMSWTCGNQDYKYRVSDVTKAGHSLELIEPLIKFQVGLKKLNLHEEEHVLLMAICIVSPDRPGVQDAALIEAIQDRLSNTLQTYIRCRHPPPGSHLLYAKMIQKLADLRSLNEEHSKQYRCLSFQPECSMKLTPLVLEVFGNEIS

The target is the same in assay [11]. Description: qHTS assay for small molecule agonists of vitamin D receptor signaling (AID 588543; calls by dose curve;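 further: 0% = DMSO basal and 100% = reference agonist control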). In outline:
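Measured: β-lactamase reporter activity (CCF4, 405 nm excitation, 460/530 nm emission) in HEK293T VDR-UAS-bla cells after 16 h compound exposure at 37 °C. Normalization against 50 nM 1α,25-dihydroxyvitamin D3 and DMSO; Hill-fit EC50.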

Assay [12] is described as follows: qHTS assay for small molecule agonists of retinoid X receptor alpha signaling (AID 588544; calls by dose curve;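 on activation: 0% = DMSO basal wells and 100% = reference agonist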). As to conditions: HEK293T RXRa-UAS-bla, beta-lactamase reporter, 18 h; 530 nm emission.
The target of assay [13] is Retinoic acid receptor RXR-alpha (Homo sapiens) (UniProt P19793). The description is as above.
Retinoic acid receptor RXR-alpha (Homo sapiens), sequence (P19793 whole entry, looked up): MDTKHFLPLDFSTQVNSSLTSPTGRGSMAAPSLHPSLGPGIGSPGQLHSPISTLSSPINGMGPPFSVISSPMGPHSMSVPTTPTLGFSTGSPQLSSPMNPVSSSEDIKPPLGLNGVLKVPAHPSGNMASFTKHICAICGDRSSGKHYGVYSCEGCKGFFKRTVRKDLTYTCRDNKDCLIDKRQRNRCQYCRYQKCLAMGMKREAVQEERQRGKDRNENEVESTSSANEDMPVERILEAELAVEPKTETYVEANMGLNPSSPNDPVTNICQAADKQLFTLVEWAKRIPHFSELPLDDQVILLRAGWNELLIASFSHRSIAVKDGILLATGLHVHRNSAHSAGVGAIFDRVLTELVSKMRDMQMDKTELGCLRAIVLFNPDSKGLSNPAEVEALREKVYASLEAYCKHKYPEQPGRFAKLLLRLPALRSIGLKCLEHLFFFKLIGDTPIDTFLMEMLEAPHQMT
The target in assay [14] is Thyroid hormone receptor beta (Homo sapiens) (UniProt P10828). Description: qHTS assay for small molecule agonists of thyroid hormone receptor beta signaling (AID 588545; calls by dose curve). In outline:
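Agonist activity was read as beta-lactamase CCF4 fluorescence (405 ex, 460/530 em), scaled between DMSO (0%) and 10 nM T3 (100%), then Hill-fitted for EC50 and efficacy. HEK 293 TR-UAS-bla cells in 2% charcoal/dextran FBS medium were exposed 18 h at 37 C.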

The nature of assay [15]: qHTS assay for small molecule antagonists of retinoid X receptor alpha signaling (AID 588546; active means well fitted inhibition curve with a large enough effect in the signal ratio, with a control signal flat, not every such curve was filed as active; the % refers to the signal ratio;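 further: cells stimulated with 9-cis-retinoic acid as agonist; on the % scale 0 is the no-effect control and ±100 the full control effect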). As to conditions: HEK293T RXRa-UAS-bla, beta-lactamase ratio, antagonist mode; measured here: W530 green channel, cytotoxicity proxy. In outline: (§2)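 Beta-lactamase reporter inhibition, read as CCF4 fluorescence ratio (ex 405, em 460/530 nm) after 2 h at RT. HEK293T UAS-bla cells, 2500/well, were stimulated with 9-cis-RA at 500 or 100 nM final alongside test compound for 18 h at 37 C.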

Assay [16] addresses Retinoic acid receptor RXR-alpha (Homo sapiens) (UniProt P19793). Described as above. To be noted: HEK293T RXRa-UAS-bla, beta-lactamase ratio, antagonist mode. An outline of the steps:
as §2

The nature of assay [17]: qHTS assay for small molecule agonists of the antioxidant response element (ARE) signaling pathway (AID 651741; active means well fitted activation curve with a large enough effect in the signal ratio; the % refers to the signal ratio; further: potency means the concentration at half of the fitted maximal effect). In outline:
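Stably integrated ARE-beta-lactamase reporter HepG2 cells; 16 h compound incubation, 37 C; LiveBLAzer FRET substrate 2 h at room temperature; fluorescence intensity.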

Assay [18] can be described thus: qHTS assay for small molecule activators of the p53 signaling pathway (AID 651743; active means well fitted activation curve with a large enough effect in the signal ratio, not every such curve was filed as active; the % refers to the signal ratio; further: % of control where 0% means no effect). To be noted: HCT-116 p53RE-bla, beta-lactamase FRET ratio, 16 h; activation: stronger effect = higher value. In outline:
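Following 16 hours of compound exposure at 37 C, HCT-116 cells bearing the p53RE-bla reporter were loaded with LiveBLAzer B/G FRET substrate for 2 hours at room temperature and fluorescence intensity was recorded.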

Assay [19] can be described thus: qHTS assay for small molecule activators of the nuclear factor-kappa B (NF-kB) signaling pathway (AID 651749; active means well fitted activation curve with a large enough effect in the signal ratio; the % refers to the signal ratio; further: % of control where 0% means no effect). As to conditions: NF-kB-bla ME-180 cells, beta-lactamase FRET ratio, 16 h; stronger effect = higher value. In outline: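 In this qHTS format, compounds acting as activators increase NF-kB-driven beta-lactamase in ME-180 cells, measured as disrupted FRET after 16 hr exposure at 37C and 5% CO2.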

Records with an inconclusive call do not appear. The source made the active and inactive calls. Unless noted, the call rests on the fitted dose curve; in most records, active means well fitted curve in the direction sought with a large enough effect; inconclusive means small, poorly fitted or top-dose-only effect, or another doubt; inactive means no such curve, though single readings can be large; an effect the other way counts as inactive or inconclusive.

Estrogen receptor (Homo sapiens), sequence (P03372 whole entry, looked up): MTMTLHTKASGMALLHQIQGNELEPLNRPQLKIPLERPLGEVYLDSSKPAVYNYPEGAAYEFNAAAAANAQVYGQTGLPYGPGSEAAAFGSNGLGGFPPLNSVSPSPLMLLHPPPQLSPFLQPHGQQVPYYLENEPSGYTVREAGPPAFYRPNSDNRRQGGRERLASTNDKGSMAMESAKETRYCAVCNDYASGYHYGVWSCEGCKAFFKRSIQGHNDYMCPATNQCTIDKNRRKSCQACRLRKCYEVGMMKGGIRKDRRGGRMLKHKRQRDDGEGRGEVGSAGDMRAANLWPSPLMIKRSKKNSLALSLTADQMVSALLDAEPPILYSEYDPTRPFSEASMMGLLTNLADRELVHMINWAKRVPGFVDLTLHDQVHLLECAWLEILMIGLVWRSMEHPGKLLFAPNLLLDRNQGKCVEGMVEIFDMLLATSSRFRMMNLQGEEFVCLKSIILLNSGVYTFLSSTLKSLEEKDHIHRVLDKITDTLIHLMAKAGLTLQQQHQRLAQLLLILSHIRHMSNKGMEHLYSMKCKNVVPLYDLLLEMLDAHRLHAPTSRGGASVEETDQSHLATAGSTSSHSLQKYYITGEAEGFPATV
Luciferin 4-monooxygenase (Photinus pyralis), sequence (P08659 whole entry, looked up): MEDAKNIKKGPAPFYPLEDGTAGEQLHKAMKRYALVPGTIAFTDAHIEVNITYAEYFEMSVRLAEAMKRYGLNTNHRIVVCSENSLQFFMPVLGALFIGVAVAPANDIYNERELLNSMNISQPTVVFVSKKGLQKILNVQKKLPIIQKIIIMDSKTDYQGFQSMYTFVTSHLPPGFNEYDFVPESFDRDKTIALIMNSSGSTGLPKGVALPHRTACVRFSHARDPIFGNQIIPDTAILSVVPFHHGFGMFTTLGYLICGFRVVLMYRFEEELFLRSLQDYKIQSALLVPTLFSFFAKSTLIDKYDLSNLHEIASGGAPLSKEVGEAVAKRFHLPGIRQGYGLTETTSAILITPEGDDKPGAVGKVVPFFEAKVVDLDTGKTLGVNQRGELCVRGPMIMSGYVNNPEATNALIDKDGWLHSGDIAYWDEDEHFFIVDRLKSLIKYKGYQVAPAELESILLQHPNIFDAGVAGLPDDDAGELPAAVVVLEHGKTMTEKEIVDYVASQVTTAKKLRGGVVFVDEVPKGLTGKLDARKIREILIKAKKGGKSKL
Tyrosyl-DNA phosphodiesterase 1 (Homo sapiens), sequence (Q9NUW8 whole entry, looked up): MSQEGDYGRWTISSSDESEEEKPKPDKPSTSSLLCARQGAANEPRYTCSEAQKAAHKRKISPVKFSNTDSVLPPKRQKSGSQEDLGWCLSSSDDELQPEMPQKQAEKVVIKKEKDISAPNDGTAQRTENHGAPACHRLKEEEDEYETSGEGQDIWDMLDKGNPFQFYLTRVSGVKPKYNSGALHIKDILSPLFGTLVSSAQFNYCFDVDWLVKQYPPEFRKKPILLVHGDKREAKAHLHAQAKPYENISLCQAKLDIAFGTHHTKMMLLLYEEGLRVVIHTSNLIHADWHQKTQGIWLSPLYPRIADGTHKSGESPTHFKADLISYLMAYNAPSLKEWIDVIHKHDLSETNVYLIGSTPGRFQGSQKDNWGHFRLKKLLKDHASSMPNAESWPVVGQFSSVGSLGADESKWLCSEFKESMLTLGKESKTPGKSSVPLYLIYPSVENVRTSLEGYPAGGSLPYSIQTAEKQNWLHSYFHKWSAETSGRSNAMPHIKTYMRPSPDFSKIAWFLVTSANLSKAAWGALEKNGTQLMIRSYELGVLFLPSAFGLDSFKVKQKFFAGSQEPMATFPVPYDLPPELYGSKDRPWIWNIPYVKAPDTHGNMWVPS
Thyroid hormone receptor beta (Homo sapiens), sequence (P10828 whole entry, looked up): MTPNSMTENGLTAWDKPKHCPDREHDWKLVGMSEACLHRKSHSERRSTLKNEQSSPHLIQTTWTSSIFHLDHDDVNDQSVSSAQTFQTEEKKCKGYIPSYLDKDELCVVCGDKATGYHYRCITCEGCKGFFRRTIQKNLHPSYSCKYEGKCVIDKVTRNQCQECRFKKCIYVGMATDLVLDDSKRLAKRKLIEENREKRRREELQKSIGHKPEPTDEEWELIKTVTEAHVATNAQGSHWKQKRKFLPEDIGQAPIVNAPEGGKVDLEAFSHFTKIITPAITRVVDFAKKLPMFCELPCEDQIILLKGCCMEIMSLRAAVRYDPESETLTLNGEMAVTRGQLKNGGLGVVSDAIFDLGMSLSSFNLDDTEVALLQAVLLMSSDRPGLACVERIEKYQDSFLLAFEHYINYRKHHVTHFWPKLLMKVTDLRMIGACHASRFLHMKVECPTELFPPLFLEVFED

As to `CN(C)C(=O)c1ccc(-c2nc(Nc3ccc(F)cc3)c3ccccc3n2)cc1`, the call in assay [1] was inactive.

In the case of `O=C(O)[C@@H](O)[C@@H](O)[C@H](O)[C@H](O)CO`, the Potency in assay [2] is 5.01 µM (active). The compound was classed as inactive in assay [3].

In the case of `C[C@]12CC[C@H]3c4ccc(O)cc4CC[C@@H]3[C@H]1CC[C@@H]2OP(=O)(O)O`, in [3], the call was inactive. The Potency result with GB4 is “inactive”.

Regarding `N[C@@H](Cc1ccccc1)C(=O)O`, the outcome in assay [1], in assay [4], in assay [8] and in assay [9] was inactive. Besides, the Potency in [5] is 11.2 µM (active); in [17], 54.5 µM (active). In addition, the Potency entry (in assay [6]; in [10]; in [11]; in assay [13]; in assay [14]; with GB4) was “inactive” in each case. Also, the max response in assay [7] is -16.9%; in assay [12], -4.85%; in assay [15], -15%; in assay [16], 7.11% (inactive). Further, the activation was -1.26% (inactive) in assay [18] and 0.13% (inactive) in [19].

As to `CN(C)[C@H]1C(=O)C(C(=O)NCN2CCCC2)=C(O)[C@]2(O)C(=O)C3=C(O)c4c(O)cccc4[C@](C)(O)[C@H]3C[C@H]12`, the Potency in assay [2] is 0.0794 µM (active).
